From PubChem BioAssay (Tox21)
Inconclusive results are not listed. Activity calls are given as the source filed them. The call rests on the fitted dose curve.

Key:
[1] = target: Acetylcholinesterase (Homo sapiens) (UniProt P22303); assay: Acetylcholinesterase (AChE) small molecule antagonists: colormetric cell-based qHTS assay (AID 1347395); further: nearly all actives have a fitted effect of over 30% in size
Outline: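 Homogeneous whole-cell format. SH-SY5Y cells seeded overnight, dosed with compound (30 min, 37 C, 5% CO2), then given DTNB/acetylthiocholine cocktail for 90 min at 37 C; colorimetric signal.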

[2] = target: Acetylcholinesterase (Homo sapiens) (UniProt P22303); assay: Acetylcholinesterase (AChE) small molecule antagonists: enzyme-based qHTS assay (AID 1347397); conditions: Potency: AChE enzyme activity inhibition; outcome: AChE enzyme activity inhibition; further: nearly all actives have a fitted effect of over 55% in size
Outline: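 Absorbance-based detection of thiocholine with DTNB served as the read-out. Recombinant human AChE was exposed to compound for 30 min at RT before a 10 min RT incubation with acetylthiocholine.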

[3] = target: Acetylcholinesterase (Homo sapiens) (UniProt P22303); assay: Acetylcholinesterase (AChE) small molecule antagonists: fluorescence cell-based qHTS assay (AID 1347398); conditions: Potency: AChE activity; outcome: AChE activity; further: nearly all actives have a fitted effect of over 50% in size
Outline: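 Fluorimetric cell-based assay: intact SH-SY5Y cells, 30 min compound preincubation at 37 C, acetylthiocholine substrate with thiol probe Thiolite Green, 40 min RT development, fluorescence 490/520 nm.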

[4] = target: Acetylcholinesterase (Homo sapiens) (UniProt P22303); assay: Acetylcholinesterase (AChE) small molecule antagonists: enzyme-based qHTS assay with human liver microsomes (AID 1347399); conditions: Potency: qHTS inhibition; outcome: qHTS inhibition; further: nearly all actives have a fitted effect of over 60% in size
Outline: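 Recombinant human AChE (50 mU/mL in the enzyme mix) and human liver microsomes (0.25 mg/mL final) were preincubated with compound and NADPH (0.25 mg/mL final) for 30 min at 37 C. Acetylthiocholine/DTNB was then added; thiocholine was read colorimetrically after 10 min at room temperature.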
On the % scale 0 is the no-effect control and ±100 the full control effect.

Acetylcholinesterase (Homo sapiens), sequence (P22303 whole entry, looked up): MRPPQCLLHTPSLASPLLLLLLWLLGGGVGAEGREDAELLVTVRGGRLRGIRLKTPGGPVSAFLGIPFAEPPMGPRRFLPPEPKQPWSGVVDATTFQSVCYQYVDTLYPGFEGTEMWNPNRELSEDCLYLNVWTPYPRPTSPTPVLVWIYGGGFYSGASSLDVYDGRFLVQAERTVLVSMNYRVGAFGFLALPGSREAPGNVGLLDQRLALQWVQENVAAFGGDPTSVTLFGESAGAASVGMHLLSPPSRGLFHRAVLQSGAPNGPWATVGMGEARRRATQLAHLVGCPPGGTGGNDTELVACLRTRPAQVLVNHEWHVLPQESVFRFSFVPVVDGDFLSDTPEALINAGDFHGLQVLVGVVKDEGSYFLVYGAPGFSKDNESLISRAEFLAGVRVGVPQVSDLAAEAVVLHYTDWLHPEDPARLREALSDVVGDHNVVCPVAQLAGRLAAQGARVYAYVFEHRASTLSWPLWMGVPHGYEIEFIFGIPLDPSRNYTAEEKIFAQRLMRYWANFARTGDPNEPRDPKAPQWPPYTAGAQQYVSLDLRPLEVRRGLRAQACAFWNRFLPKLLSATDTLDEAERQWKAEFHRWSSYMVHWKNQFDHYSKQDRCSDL

COc1ccc(-c2cc(=S)ss2)cc1
inactive: Potency [1] | Potency [2] | Potency [3] | Potency [4]

CC1=CC=C(C(C)C)CC1
inactive: Potency [1] | Potency [2] | Potency [3] | Potency [4]

CN1CCC(=C2c3ccccc3Sc3ccccc32)CC1
inactive: Potency [1] | Potency [2] | Potency [3] | Potency [4]

C[C@H](CCC(=O)NCC(=O)O)[C@H]1CC[C@H]2[C@@H]3[C@H](O)C[C@@H]4C[C@H](O)CC[C@]4(C)[C@H]3C[C@H](O)[C@]12C
inactive: Potency [1] | Potency [2] | Potency [3] | Potency [4]

O=S(=O)(O)c1ccc2c(N=Nc3ccc(S(=O)(=O)O)c4ccccc34)c(O)c(S(=O)(=O)O)cc2c1
inactive: activity, negative = inhibition [1] -0.661% [at 10.5 µM] | activity change, negative = inhibition [2] 1.09% [at 10.5 µM] | activity change, negative = inhibition [3] 5.15% [at 10.5 µM] | activity change, negative = inhibition [4] 1.78% [at 10.5 µM]

O=C(O)CCCCCCCCCCCBr
inactive: Potency [1] | Potency [2] | Potency [3] | Potency [4]

COc1ccc(/C=C/c2cc(OC)cc(=O)o2)cc1
inactive: Potency [1] | Potency [2] | Potency [3] | Potency [4]

COc1ccc(-c2coc3cc(O)ccc3c2=O)cc1
inactive: Potency [1] | Potency [2] | Potency [3] | Potency [4]

O=c1[nH]c(=O)n([C@H]2O[C@H](CO)[C@@H](O)[C@@H]2O)cc1/C=C\Br
inactive: Potency [1] | Potency [2] | Potency [3] | Potency [4]

CCCCC(CC)COP(=O)(O)O (stereo not drawn)
inactive: Potency [1] | Potency [2] | Potency [3] | Potency [4]

CC(C)(O)Cc1ccccc1
inactive: Potency [1] | Potency [2] | Potency [3] | Potency [4]

O=C1CC2(CCCC2)CC(=O)N1
inactive: Potency [1] | Potency [2] | Potency [3] | Potency [4]
